Laboratory results as given in PubChem BioAssay AID1159580 (chemical genetic matrix, 2015).
Hit rate of the full screen: of about 5,500 compounds, about 2,000 (36%) were called active. About 18% were inconclusive and are not listed. Some of the results follow. Unmarked numbers belong to inactive results. Rule as the data show it: active = normalized growth mostly below about 0.91 (no sharp cut-off); inconclusive = no clear call, values can overlap the other calls; inactive = mostly above about 0.92. Where a SMILES comes first, the peptide text is derived from it. [ ]: non-standard residue; d: D form. Orn = NCCC[CH](N)C(=O)O

Assay: chemical genetic growth profiling, strain panel (AID 1159580);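 also: tested at 20 µM; growth read once vehicle control cultures reached saturation at 30 °C; 1 = growth at the plate median or of vehicle wells; lower values mean less growth of the strain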
Settings: S. cerevisiae deletion strains, growth OD, locus YOL012C, strain htz1

Q: For `CC(C)CC1NC(=O)C(CCCN)NC(=O)C(C(C)C)NC(=O)C(Cc2ccc(O)cc2)NC(=O)C(CCC(=O)O)NC(=O)C(CC(=O)O)NC(=O)C(Cc2ccccc2)NC(=O)C(Cc2ccccc2)NC(=O)C2CCCN2C(=O)C(Cc2ccccc2)NC1=O` (stereo unspecified) (cyclo(DEYV[Orn]LFPFF); configuration not given here), which normalized growth is on record?
A: Its normalized growth is 0.202.
